Reference: the supplement of paper PMC6555819

Key:
Test in all cases: PBM binding z-score (relative to random genomic background probes); higher = stronger binding; sequences stand for … in GC…GCGATTGACAGCGTAGAATGAAGG
[1] = test system: RARb homodimer (NR concentration 270 nM)
How it was run: (§1)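 Binding z-scores take random background probes as their reference. They come from custom Agilent 4×180K protein-binding microarrays incubated 1 h with ligand-free nuclear receptor dimers, with antibodies against each partner (one per run) detecting binding. Scanned fluorescence was regression-normalized.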

[2] = test system: RARg:RXRa (NR concentration 270 nM, RXRa partner concentration 90 nM)
How it was run: as §1

[3] = test system: RARg homodimer (NR concentration 270 nM)
How it was run: as §1

[4] = test system: RXRa DBDmut IVT, anti-RXR (DBD mutation: RXRa K156A/R161A, NR concentration 90 nM)
How it was run: as §1

[5] = test system: RXRa homodimer (NR concentration 180 nM)
How it was run: as §1

[6] = test system: THRa:RXRa (NR concentration 90 nM, RXRa partner concentration 90 nM)
How it was run: as §1

[7] = test system: THRa homodimer (NR concentration 90 nM)
How it was run: as §1

[8] = test system: VDR homodimer (NR concentration 270 nM)
How it was run: as §1

Sequence CGCCAAAGTTCAAGGTAACGTAACAGAAAGCAGC has a PBM binding z-score [1] of 4.05, a PBM binding z-score [2] of 5.2 and a PBM binding z-score [3] of 5.94. For the same sequence, the PBM binding z-score [4] was 4.68, the PBM binding z-score [5] was 4.57 and the PBM binding z-score [6] was 2.96. The PBM binding z-score [7] was 1.28 and the PBM binding z-score [8] was 3.03.

TCTGCTAGGTCAACGATGGTCAGCTAGTCTGCTA showed a PBM binding z-score [1] of 3.54, a PBM binding z-score [2] of 3.9 and a PBM binding z-score [3] of 4.61. It also gave a PBM binding z-score [4] of 0.638, a PBM binding z-score [5] of 2.5 and a PBM binding z-score [6] of 3.16. For the same sequence, the PBM binding z-score [7] was 0.617 and the PBM binding z-score [8] was -0.544.

TAGCCTAGGTCATGGGCCAGTATGCCACGCGAAC gave a PBM binding z-score [1] of 3.09, a PBM binding z-score [2] of 4.15 and a PBM binding z-score [3] of 4.47. The PBM binding z-score [4] was 0.363, the PBM binding z-score [5] was 3.54 and the PBM binding z-score [6] was 3.07. The PBM binding z-score [7] was 1.16 and the PBM binding z-score [8] was 0.214.

ACTAGCAGGCCAAGTCTGGGTCACTCAAACAAAG was tested, and the PBM binding z-score [1] was 2.36, the PBM binding z-score [2] was 2.25 and the PBM binding z-score [3] was 1.48. The PBM binding z-score [4] was -0.171, the PBM binding z-score [5] was 0.902 and the PBM binding z-score [6] was 2.35. For the same sequence, the PBM binding z-score [7] was 0.768 and the PBM binding z-score [8] was 0.0682.

In the case of GCTCGGAGGACAAGGACAGAGCTTTGTCCGTAGA, the PBM binding z-score [1] is reported as 0.139, the PBM binding z-score [2] is reported as -0.0807 and the PBM binding z-score [3] is reported as 0.418. The PBM binding z-score [4] was -0.45, the PBM binding z-score [5] was -0.592 and the PBM binding z-score [6] was 1.31. For the same sequence, the PBM binding z-score [7] was 0.61 and the PBM binding z-score [8] was -0.639.

Work on CCTTACGGGTCACTGACAGGTTATAGTATTTGGA yielded a PBM binding z-score [1] of 3.11, a PBM binding z-score [2] of 5.61 and a PBM binding z-score [3] of 4.34. For the same sequence, the PBM binding z-score [4] was 1.85, the PBM binding z-score [5] was 5.18 and the PBM binding z-score [6] was 3.04. The PBM binding z-score [7] was 0.562 and the PBM binding z-score [8] was 1.17.

CATACAGGGTCAGTTAGGCCAGAGTAGGGACGGC gave a PBM binding z-score [1] of 2.87, a PBM binding z-score [2] of 3.61 and a PBM binding z-score [3] of 3.84. The PBM binding z-score [4] was 1.68, the PBM binding z-score [5] was 2.94 and the PBM binding z-score [6] was 2.77. It also gave a PBM binding z-score [7] of 1.04 and a PBM binding z-score [8] of 1.69.

GCTAGTTGGTCAGTAAAAGGTCACGCACCGGTCG showed a PBM binding z-score [1] of 5.17, a PBM binding z-score [2] of 6.19 and a PBM binding z-score [3] of 5.77. It also gave a PBM binding z-score [4] of 0.692, a PBM binding z-score [5] of 6.35 and a PBM binding z-score [6] of 3.75. The PBM binding z-score [7] was 2.43 and the PBM binding z-score [8] was 2.07.

Sequence TCTAGTTGGACAAAGGTCACACACTCGAAATGCG has a PBM binding z-score [1] of 5.06, a PBM binding z-score [2] of 6.62 and a PBM binding z-score [3] of 5.93. For the same sequence, the PBM binding z-score [4] was 1.75, the PBM binding z-score [5] was 7.13 and the PBM binding z-score [6] was 4.12. The PBM binding z-score [7] was 1.8 and the PBM binding z-score [8] was 2.24.

Sequence ATCTCTAGGTAAAGATAGATCAGTGAATGCAAAT has a PBM binding z-score [1] of -0.493, a PBM binding z-score [2] of 0.264 and a PBM binding z-score [3] of 0.561. For the same sequence, the PBM binding z-score [4] was -0.154, the PBM binding z-score [5] was -0.137 and the PBM binding z-score [6] was 0.0339. It also gave a PBM binding z-score [7] of -0.214 and a PBM binding z-score [8] of -0.0693.

With TCTTGTAGATCAAGCACGTTAAGAAAGCCTGAGT the PBM binding z-score [1] was -0.605, the PBM binding z-score [2] was -0.0676 and the PBM binding z-score [3] was -0.183. The PBM binding z-score [4] was 0.721, the PBM binding z-score [5] was 0.234 and the PBM binding z-score [6] was -0.341. For the same sequence, the PBM binding z-score [7] was -0.599 and the PBM binding z-score [8] was -0.125.

CGAACTAGGTCATTAACAGGACAGTGAATAGTAA gave a PBM binding z-score [1] of 2.34, a PBM binding z-score [2] of 4.13 and a PBM binding z-score [3] of 4.05. It also gave a PBM binding z-score [4] of 2.35, a PBM binding z-score [5] of 2.29 and a PBM binding z-score [6] of 2.76. It also gave a PBM binding z-score [7] of 0.884 and a PBM binding z-score [8] of 1.15.

Work on CCGACTGGGGCATAAGTTTACCATAAGCCAGCCC yielded a PBM binding z-score [1] of 0.519, a PBM binding z-score [2] of 0.0613 and a PBM binding z-score [3] of 0.233. For the same sequence, the PBM binding z-score [4] was 0.17, the PBM binding z-score [5] was -0.0212 and the PBM binding z-score [6] was -0.345. The PBM binding z-score [7] was -0.433 and the PBM binding z-score [8] was -0.134.

TGAATGAGGTTCTAAGATCAGGGAACGTTGCAAA was tested, and the PBM binding z-score [1] was -0.907, the PBM binding z-score [2] was -0.113 and the PBM binding z-score [3] was -0.275. For the same sequence, the PBM binding z-score [4] was -0.623, the PBM binding z-score [5] was -0.155 and the PBM binding z-score [6] was -0.125. For the same sequence, the PBM binding z-score [7] was -0.86 and the PBM binding z-score [8] was -0.351.
